# Measurements from PubChem BioAssay (NCI).
# About 79,000 compounds went through this panel and 15% of them were active in at least one assay; those are over-represented in the sample as a whole. A number with no mark means an inactive call. Active and inactive are the calls of the source. No stated cut-off is given here; in the data, active means growth inhibition above about 70%; inactive means the rest.
# Test: NCI Yeast Anticancer Drug Screen. Data for the rad14 strain (AID 159);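 further: 0% = growth of vehicle-treated control cultures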
# Conditions: S. cerevisiae rad14 strain growth inhibition, active compounds read high
# Protocol: Growth inhibition of yeast strains with defined genetic alterations is measured as a screen for potential anti-cancer activity. Selected strains with alterations in DNA damage repair or cell cycle control were exposed to compounds and growth inhibition was measured relative to vehicle treated controls. The strain used in this assay is rad14
Structure (SMILES),growth inhibition (at 1.2 µM) [%],growth inhibition (at 3.7 µM) [%],growth inhibition (at 11.0 µM),growth inhibition (at 33.0 µM),growth inhibition (at 100.0 µM)
O=C(CSS(=O)(=O)O)c1ccccc1,2,3,5%,9%,19%
Cc1cc(NC(=S)SCc2ccc(Cl)cc2)ccc1Cl,-4,22,46%,99% (active),98% (active)
CN(C)CCNC(=O)c1cccc2nc3c4ccccc4c4ccccc4c3nc12,3,8,67%,98% (active),95% (active)
CCOc1nc(OCC)nc(-c2cccn2-c2ccccc2)n1,-11,-8,-1%,13%,90% (active)
COc1cc(C(C)(C)C)cc(OC)c1C(O)(c1c(OC)cc(C(C)(C)C)cc1OC)c1c(OC)cc(C(C)(C)C)cc1OC,-24,-28,88% (active),91% (active),86% (active)
O=C(Cc1ccccc1)c1ccc(O)cc1,-13,-25,-5%,62%,89% (active)
O=CC(=C(I)I)c1ccccc1,20,38,73% (active),99% (active),86% (active)
CCCCCCCCCCCCCCCCOCC(Cl)COP(=O)(O)OP(=O)(O)OCC1OC(n2cnc3c(N)ncnc32)C(O)C1O (stereo not given),10,6,29%,35%,46%
